Test [1] addresses human Purinergic Receptor P2Y, P2RY1 (gene 5028) (UniProt P47900). The experiment in a line: NVS_GPCR_hPY2: NovaScreen (NVS) G Protein-Coupled Receptor Assay for human Purinergic Receptor P2Y (AID 2283281). A digest of the protocol:
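Filtration scintillation readout of radioligand displacement on U937 extract, measured 1 h post-dosing. Single 25 uM duplicate screen, then singleton concentration series to 50 uM for chemicals passing threshold; DMSO as baseline.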

For test [2], the target named is human Thromboxane A2 Receptor (TXA2), TBXA2R (gene 6915) (UniProt P21731). The experiment in a line: NVS_GPCR_hTXA2: NovaScreen (NVS) G Protein-Coupled Receptor Assay for human Thromboxane A2 Receptor (TXA2) (AID 2283282).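 Note: actives reduce bound radioligand signal relative to DMSO baseline.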 A digest of the protocol: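 Cell-free radioligand binding with human platelet-derived receptor; 1 h after dosing, filter-based scintillation counting, loss of signal vs DMSO. Primary screen in duplicate at 25 uM.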
human Thromboxane A2 Receptor (TXA2), TBXA2R (gene 6915), sequence (P21731 whole entry, looked up): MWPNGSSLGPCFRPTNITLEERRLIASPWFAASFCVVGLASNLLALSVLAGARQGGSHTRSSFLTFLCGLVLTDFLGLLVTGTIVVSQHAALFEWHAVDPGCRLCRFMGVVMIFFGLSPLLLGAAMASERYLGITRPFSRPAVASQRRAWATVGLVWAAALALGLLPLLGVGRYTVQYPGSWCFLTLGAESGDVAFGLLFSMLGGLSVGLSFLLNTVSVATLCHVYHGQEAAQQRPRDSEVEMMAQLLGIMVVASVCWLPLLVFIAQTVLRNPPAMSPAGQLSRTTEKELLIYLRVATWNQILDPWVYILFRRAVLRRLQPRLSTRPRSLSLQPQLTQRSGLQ

Test [3] has as its target mouse Cholecystokinin, CCK1 Receptor (CCKA), Cckar (gene 12425) (UniProt O08786). As to the kind of experiment: NVS_GPCR_mCCKAPeripheral: NovaScreen (NVS) G Protein-Coupled Receptor Assay for mouse Cholecystokinin, CCK1 Receptor (CCKA) (AID 2283285). A digest of the protocol: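 Chemicals were first screened in duplicate at 25 uM, with those meeting threshold (e.g., 30% inhibition) retested in singleton concentration series to 50 uM maximum. Binding of radioligand to mouse pancreatic membranes was read after 2 h by filtration and scintillation counting.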

In test [4] the target is human Dopamine Receptor D2 (DRD2), DRD2 (gene 1813) (UniProt P14416). As to the kind of experiment: NVS_GPCR_hDRD2s: NovaScreen (NVS) G Protein-Coupled Receptor Assay for human Dopamine Receptor D2 (DRD2) (AID 2283266). A digest of the protocol:
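Test compound (25 uM, duplicate in the primary screen; concentration series at follow-up) competed with radioligand for human DRD2 in CHO-derived membrane protein. Filter-based scintillation counting was done 1.5 hours after dosing, with loss of signal analysed against DMSO.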

For test [5], the target named is human Endothelin Receptor Type B (ETB), EDNRB (gene 1910) (UniProt P24530). As to the kind of experiment: NVS_GPCR_hETB: NovaScreen (NVS) G Protein-Coupled Receptor Assay for human Endothelin Receptor Type B (ETB) (AID 2283267). The method, boiled down: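 Filter-based scintillation readout of radioligand displacement, 4 h, using membranes from human astrocytoma cells. Actives from a 25 uM duplicate screen were retested in concentration-response (top 50 uM) relative to DMSO baseline.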
human Endothelin Receptor Type B (ETB), EDNRB (gene 1910), sequence (P24530 whole entry, looked up): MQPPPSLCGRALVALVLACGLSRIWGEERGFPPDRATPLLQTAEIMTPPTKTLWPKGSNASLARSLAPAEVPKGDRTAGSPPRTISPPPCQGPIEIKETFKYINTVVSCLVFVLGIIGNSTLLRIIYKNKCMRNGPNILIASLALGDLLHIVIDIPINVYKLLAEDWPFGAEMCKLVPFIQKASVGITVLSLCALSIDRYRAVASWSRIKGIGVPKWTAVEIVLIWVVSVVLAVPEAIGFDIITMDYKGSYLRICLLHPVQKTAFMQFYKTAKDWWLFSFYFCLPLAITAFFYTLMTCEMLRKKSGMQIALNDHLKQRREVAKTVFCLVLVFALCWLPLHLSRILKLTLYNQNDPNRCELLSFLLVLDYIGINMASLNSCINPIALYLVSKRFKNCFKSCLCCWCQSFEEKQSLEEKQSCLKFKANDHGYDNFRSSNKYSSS

For test [6], the target named is human Histamine 1 Receptor (H1), HRH1 (gene 3269) (UniProt P35367). As to the kind of experiment: NVS_GPCR_hH1: NovaScreen (NVS) G Protein-Coupled Receptor Assay for human Histamine 1 Receptor (H1) (AID 2283268). A digest of the protocol:
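Filter-based scintillation detection of radioligand binding to human H1, 1 h incubation; chemicals screened in duplicate at 25 uM, then concentration-response; signal loss relative to DMSO taken as activity.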

Test [7] has as its target D(1A) dopamine receptor (Homo sapiens) (UniProt P21728). As to the kind of experiment: NVS_GPCR_hDRD1: NovaScreen (NVS) G Protein-Coupled Receptor Assay for human Dopamine Receptor D1 (DRD1) (AID 2283269). A digest of the protocol:
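Radioligand displacement binding on membranes/protein extracted from HEK293 expressing human D1, cell-free; read 1 h after dosing by filter-based scintillation counting. Primary screen in duplicate at 25 uM, actives followed up in concentration series; signal loss versus DMSO baseline.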

In test [8] the target is Muscarinic acetylcholine receptor M1 (Homo sapiens) (UniProt P11229). As to the kind of experiment: NVS_GPCR_hM1: NovaScreen (NVS) G Protein-Coupled Receptor Assay for human Muscarinic, M1 Receptor (AID 2283270). A digest of the protocol:
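Actives from a duplicate 25 uM single-point screen were retested in concentration series. Binding measured as displacement of a radioligand from CHO-derived receptor preparation, 1 h incubation, filtration and scintillation counting, analysed as signal loss against DMSO.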

The target in test [9] is Muscarinic acetylcholine receptor M3 (Homo sapiens) (UniProt P20309). As to the kind of experiment: NVS_GPCR_hM3: NovaScreen (NVS) G Protein-Coupled Receptor Assay for human Muscarinic, M3 Receptor (AID 2283272). The method, boiled down: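 Radioligand displacement binding on human M3 receptor in CHO-derived membranes, 1 h incubation, filter-based scintillation counting. Primary screen in duplicate at 25 uM; actives followed up in concentration series; loss of signal versus DMSO.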

Test [10] addresses Muscarinic acetylcholine receptor M2 (Homo sapiens) (UniProt P08172). As to the kind of experiment: NVS_GPCR_hM2: NovaScreen (NVS) G Protein-Coupled Receptor Assay for human Muscarinic, M2 Receptor (AID 2283273). The method, boiled down: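 Filter-based radiodetection read bound radioligand 1 h after dosing CHO-derived membrane protein. Single-concentration duplicates (25 uM) first, then concentration-response for actives; signal loss versus DMSO scored.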

In test [11] the target is human Muscarinic, M4 Receptor, CHRM4 (gene 1132) (UniProt P08173). The experiment in a line: NVS_GPCR_hM4: NovaScreen (NVS) G Protein-Coupled Receptor Assay for human Muscarinic, M4 Receptor (AID 2283274). A digest of the protocol:
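Filter-based scintillation counting of radioligand bound to CHO-expressed human M4 preparations after 1 h; loss of signal fitted versus DMSO. Initial duplicate testing at 25 uM, concentration-response follow-up for actives.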

For test [12], the target named is Muscarinic acetylcholine receptor M5 (Homo sapiens) (UniProt P08912). As to the kind of experiment: NVS_GPCR_hM5: NovaScreen (NVS) G Protein-Coupled Receptor Assay for human Muscarinic, M5 Receptor (AID 2283275). A digest of the protocol: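 Chemicals passing a primary duplicate screen at 25 uM were run as singleton concentration series, maximum 50 uM. Displacement of a specific radioligand from CHO-extracted receptor was read by filter scintillation after 1 h, relative to DMSO.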
Muscarinic acetylcholine receptor M5 (Homo sapiens), sequence (P08912 whole entry, looked up): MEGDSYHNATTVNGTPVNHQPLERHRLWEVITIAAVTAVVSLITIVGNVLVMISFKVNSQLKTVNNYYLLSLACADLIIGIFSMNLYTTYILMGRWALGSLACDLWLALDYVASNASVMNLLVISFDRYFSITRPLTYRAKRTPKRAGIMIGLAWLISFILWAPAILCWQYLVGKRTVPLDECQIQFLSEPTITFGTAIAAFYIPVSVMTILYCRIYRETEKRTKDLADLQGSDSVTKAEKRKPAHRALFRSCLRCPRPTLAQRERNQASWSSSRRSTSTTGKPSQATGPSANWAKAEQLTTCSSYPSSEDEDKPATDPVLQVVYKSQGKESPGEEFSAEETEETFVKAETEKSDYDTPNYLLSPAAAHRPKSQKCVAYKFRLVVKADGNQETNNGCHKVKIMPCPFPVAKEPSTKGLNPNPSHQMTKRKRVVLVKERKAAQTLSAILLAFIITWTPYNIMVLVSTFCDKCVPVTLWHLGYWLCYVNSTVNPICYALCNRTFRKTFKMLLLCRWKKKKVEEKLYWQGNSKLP

Test [13] deals with human Neuropeptide Receptor Y1 (NPY1), NPY1R (gene 4886) (UniProt P25929). The experiment in a line: NVS_GPCR_hNPY1: NovaScreen (NVS) G Protein-Coupled Receptor Assay for human Neuropeptide Receptor Y1 (NPY1) (AID 2283276). The method, boiled down: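 Displacement of specific radioligand from NPY1 receptor of SK-N-MC origin, read by filtration and scintillation after 1 h. Compounds first tested at 25 uM in duplicate, then actives in concentration series; signal loss relative to DMSO.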

The target of test [14] is Neuropeptide Y receptor type 2 (Homo sapiens) (UniProt P49146). As to the kind of experiment: NVS_GPCR_hNPY2: NovaScreen (NVS) G Protein-Coupled Receptor Assay for human Neuropeptide Receptor Y2 (NPY2) (AID 2283277). The method, boiled down: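 Chemicals were first tested in duplicate at 25 uM, then actives in singleton concentration series to 50 uM. Tracer binding to SK-N-MC-derived protein measured cell-free after 1 h via filter scintillation; signal loss relative to DMSO.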

Test [15] concerns the target human Neurokinin, NK2 Receptor, TACR2 (gene 6865) (UniProt P21452). As to the kind of experiment: NVS_GPCR_hNK2: NovaScreen (NVS) G Protein-Coupled Receptor Assay for human Neurokinin, NK2 Receptor (AID 2283278).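 Note: actives reduce bound radioligand signal relative to DMSO baseline.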 A digest of the protocol: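 Radioligand binding on membranes from CHO cells expressing receptor, filter-based scintillation read 4 h after dosing. Initial duplicate screen at 25 uM, actives in concentration series; loss of signal versus DMSO.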

Test [16] addresses human Neurotensin Receptor (NTS), NTSR1 (gene 4923) (UniProt P30989). The experiment in a line: NVS_GPCR_hNTS: NovaScreen (NVS) G Protein-Coupled Receptor Assay for human Neurotensin Receptor (NTS) (AID 2283279). The method, boiled down: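 Compounds competed with a radiolabelled ligand for binding to CHO-derived human neurotensin receptor; bound signal counted after filtration, 1 h. Screened first at a single concentration of 25 uM in duplicate, then concentration series to 50 uM maximum for actives.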

The target of test [17] is human Opioid Receptor Delta 1 (Opiate D1), OPRD1 (gene 4985) (UniProt P41143). The experiment in a line: NVS_GPCR_hOpiate_D1: NovaScreen (NVS) G Protein-Coupled Receptor Assay for human Opioid Receptor Delta 1 (Opiate D1) (AID 2283280). The method, boiled down:
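Membrane preparations from CHO cells bearing the human receptor were incubated 1 h with test chemical, and bound radioligand was counted after filtration. Actives from 25 uM duplicate screening were retested in concentration-response.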

The target in test [18] is human Orphanin, Opioid Related Nociceptin Receptor 1 (ORL1), OPRL1 (gene 4987) (UniProt P41146). The experiment in a line: NVS_GPCR_hORL1: NovaScreen (NVS) G Protein-Coupled Receptor Assay for human Orphanin, Opioid Related Nociceptin Receptor 1 (ORL1) (AID 2283283). A digest of the protocol: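 Cell-free binding using HEK293-derived receptor protein: radioligand displacement measured by filter scintillation 1 hour after dosing. Primary testing at 25 uM in duplicate, followed by singleton concentration series up to 50 uM; DMSO served as negative control.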

Test [19] addresses human Leukotriene B4 Receptor 1 (LTB4-BLT1), LTB4R (gene 1241) (UniProt Q15722). The experiment in a line: NVS_GPCR_hLTB4_BLT1: NovaScreen (NVS) G Protein-Coupled Receptor Assay for human Leukotriene B4 Receptor 1 (LTB4-BLT1) (AID 2283271). A digest of the protocol: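 Cell-free human neutrophil receptor preparation, 1 h exposure, radioligand binding read by filter scintillation counting. Single 25 uM duplicate screen, then concentration series topping at 50 uM; binding loss scored against DMSO baseline.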

Structures are written as SMILES. Inconclusive results are not listed. Active and inactive are the calls of the source. Rule for the calls: active = hit-call score of the fitted dose curve at least 0.9, where 1 is the maximum; inconclusive = response in the unintended direction; inactive = score below 0.9.

human Dopamine Receptor D2 (DRD2), DRD2 (gene 1813), sequence (P14416 whole entry, looked up): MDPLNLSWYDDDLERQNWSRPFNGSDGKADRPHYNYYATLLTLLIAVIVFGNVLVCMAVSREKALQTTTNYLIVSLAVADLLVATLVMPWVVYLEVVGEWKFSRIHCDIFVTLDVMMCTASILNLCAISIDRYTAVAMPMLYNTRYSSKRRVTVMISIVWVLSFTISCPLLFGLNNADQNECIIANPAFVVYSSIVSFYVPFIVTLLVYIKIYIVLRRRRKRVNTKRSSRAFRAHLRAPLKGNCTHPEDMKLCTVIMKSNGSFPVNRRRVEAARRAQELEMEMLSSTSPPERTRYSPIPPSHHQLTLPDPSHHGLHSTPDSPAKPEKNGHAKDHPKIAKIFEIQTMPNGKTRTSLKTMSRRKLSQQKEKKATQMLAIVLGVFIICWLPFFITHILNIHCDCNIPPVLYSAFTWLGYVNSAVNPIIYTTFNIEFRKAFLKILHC
mouse Cholecystokinin, CCK1 Receptor (CCKA), Cckar (gene 12425), sequence (O08786 whole entry, looked up): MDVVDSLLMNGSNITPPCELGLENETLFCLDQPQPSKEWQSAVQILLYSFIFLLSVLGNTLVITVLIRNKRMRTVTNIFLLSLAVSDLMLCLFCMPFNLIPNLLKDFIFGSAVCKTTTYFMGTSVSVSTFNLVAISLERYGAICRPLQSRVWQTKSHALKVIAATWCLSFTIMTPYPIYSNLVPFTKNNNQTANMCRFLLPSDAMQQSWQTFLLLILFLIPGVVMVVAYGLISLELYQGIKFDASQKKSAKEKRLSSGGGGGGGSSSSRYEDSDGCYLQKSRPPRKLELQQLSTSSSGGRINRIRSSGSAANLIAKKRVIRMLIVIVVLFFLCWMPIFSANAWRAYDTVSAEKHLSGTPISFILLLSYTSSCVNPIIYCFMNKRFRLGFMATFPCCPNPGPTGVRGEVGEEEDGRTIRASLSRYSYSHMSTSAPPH
D(1A) dopamine receptor (Homo sapiens), sequence (P21728 whole entry, looked up): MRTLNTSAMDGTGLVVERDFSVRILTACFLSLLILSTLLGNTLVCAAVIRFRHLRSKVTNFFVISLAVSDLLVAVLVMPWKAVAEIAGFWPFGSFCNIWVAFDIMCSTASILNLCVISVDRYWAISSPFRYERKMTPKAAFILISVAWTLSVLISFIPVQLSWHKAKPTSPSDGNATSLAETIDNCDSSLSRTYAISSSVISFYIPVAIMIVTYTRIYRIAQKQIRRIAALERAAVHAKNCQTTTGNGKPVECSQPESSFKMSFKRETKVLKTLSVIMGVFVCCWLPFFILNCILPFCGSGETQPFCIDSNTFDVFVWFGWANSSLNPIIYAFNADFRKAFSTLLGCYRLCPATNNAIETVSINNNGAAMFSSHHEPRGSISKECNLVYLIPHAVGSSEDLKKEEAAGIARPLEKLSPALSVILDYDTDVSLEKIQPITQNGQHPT
human Neurokinin, NK2 Receptor, TACR2 (gene 6865), sequence (P21452 whole entry, looked up): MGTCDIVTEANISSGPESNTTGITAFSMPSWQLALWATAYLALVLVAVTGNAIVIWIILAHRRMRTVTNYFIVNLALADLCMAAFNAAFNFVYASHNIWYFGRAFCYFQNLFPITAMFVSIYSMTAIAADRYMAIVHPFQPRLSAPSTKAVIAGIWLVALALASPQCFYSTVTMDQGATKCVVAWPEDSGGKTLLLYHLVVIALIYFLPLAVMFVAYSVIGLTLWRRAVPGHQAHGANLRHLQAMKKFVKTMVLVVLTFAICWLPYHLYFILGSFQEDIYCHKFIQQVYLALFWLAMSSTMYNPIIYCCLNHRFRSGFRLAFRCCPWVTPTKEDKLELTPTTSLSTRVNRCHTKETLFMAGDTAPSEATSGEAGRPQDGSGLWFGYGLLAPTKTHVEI
human Histamine 1 Receptor (H1), HRH1 (gene 3269), sequence (P35367 whole entry, looked up): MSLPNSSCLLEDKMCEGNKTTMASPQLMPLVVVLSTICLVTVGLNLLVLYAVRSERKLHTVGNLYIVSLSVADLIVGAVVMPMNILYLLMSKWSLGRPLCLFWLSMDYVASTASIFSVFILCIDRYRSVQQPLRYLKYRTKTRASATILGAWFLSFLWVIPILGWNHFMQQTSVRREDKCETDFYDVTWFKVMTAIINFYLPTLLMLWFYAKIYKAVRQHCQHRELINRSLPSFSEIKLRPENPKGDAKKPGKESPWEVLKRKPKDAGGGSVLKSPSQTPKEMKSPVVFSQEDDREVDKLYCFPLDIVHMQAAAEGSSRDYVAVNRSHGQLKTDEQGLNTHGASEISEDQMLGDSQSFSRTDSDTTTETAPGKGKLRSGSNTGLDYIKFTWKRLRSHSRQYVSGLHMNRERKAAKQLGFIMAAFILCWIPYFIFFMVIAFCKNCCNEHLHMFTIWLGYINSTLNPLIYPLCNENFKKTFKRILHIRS
human Leukotriene B4 Receptor 1 (LTB4-BLT1), LTB4R (gene 1241), sequence (Q15722 whole entry, looked up): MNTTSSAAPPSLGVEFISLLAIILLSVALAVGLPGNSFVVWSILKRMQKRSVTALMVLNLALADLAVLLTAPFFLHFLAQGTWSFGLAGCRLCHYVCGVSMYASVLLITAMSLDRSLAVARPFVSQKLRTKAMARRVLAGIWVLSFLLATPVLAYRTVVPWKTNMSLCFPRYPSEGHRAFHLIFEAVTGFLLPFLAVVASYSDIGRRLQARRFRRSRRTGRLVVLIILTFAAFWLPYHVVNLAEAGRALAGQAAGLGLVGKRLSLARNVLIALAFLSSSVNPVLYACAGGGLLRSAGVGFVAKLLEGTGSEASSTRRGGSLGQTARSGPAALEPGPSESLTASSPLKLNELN
human Opioid Receptor Delta 1 (Opiate D1), OPRD1 (gene 4985), sequence (P41143 whole entry, looked up): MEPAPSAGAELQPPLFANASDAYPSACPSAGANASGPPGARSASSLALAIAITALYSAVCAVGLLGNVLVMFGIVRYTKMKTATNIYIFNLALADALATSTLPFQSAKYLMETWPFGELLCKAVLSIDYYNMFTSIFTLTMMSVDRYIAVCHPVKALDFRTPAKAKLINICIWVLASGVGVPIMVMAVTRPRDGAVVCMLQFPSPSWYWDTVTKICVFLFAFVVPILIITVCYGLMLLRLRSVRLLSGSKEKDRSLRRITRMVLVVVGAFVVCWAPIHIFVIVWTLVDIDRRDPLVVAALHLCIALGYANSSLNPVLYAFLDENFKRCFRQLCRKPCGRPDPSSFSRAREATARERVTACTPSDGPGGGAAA
human Purinergic Receptor P2Y, P2RY1 (gene 5028), sequence (P47900 whole entry, looked up): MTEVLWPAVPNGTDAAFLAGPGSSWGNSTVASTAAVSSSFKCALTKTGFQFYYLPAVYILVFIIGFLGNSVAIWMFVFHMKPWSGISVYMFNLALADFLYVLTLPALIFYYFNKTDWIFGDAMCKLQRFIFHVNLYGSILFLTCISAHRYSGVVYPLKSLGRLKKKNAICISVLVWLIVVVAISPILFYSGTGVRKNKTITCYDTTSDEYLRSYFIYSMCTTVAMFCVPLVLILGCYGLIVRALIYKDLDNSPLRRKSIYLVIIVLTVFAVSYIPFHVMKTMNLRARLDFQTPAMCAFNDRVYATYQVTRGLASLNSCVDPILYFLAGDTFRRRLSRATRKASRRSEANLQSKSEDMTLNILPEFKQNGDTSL

On to `CCOP(=S)(OCC)SCSC(C)(C)C`, for which the result in test [1] was inactive.
With `CCOC(=O)C(O)(c1ccc(Cl)cc1)c1ccc(Cl)cc1`, the outcome in test [2] was inactive. For the same compound, the AC50 (as a rule, the midpoint of the concentration-response curve, whichever way the signal moves) in [3] is 11.7 µM (active).
On to `CCCCCCCCCC[N+](C)(C)CCCCCCCCCC`, for which the AC50 in test [4] was 5.51 µM (active); in [5] it was 16.4 µM (active); in test [6] it was 6.19 µM (active); in test [7], 2.6 µM (active); in test [8], 7.03 µM (active); in [9], 3.37 µM (active). For the same compound, the AC50 in test [10] was 6.18 µM (active); in test [11] it was 3.56 µM (active); in [12], 2.39 µM (active); in test [13], 7.12 µM (active); in test [14], 11.6 µM (active); in test [15], 2.98 µM (active). The AC50 in [16] is 4.36 µM (active); in test [17] it was 4.31 µM (active); in test [2], 14.3 µM (active); in [18], 7.48 µM (active); in test [3], 6.6 µM (active).
For `CCC(C)(c1ccc(O)cc1)c1ccc(O)cc1`, the AC50 is 11.3 µM (active) in test [7] and 13.2 µM (active) in test [17]. Besides, in test [15], the compound was called inactive.
For `Cc1cccc(C)c1N`, the compound was classed as inactive in test [19].
Take `CC(C)(c1ccccc1)c1ccc(O)cc1`: the compound was classed as inactive in test [4], in test [19] and in [12]. Also, the AC50 in [7] is 25 µM (active); in [15], 25 µM (active); in test [3] it was 18.2 µM (active).
With `Cc1cc(-c2ccc(N)c(C)c2)ccc1N`, the compound was classed as inactive in test [4] and in test [6].

The record behind these values is PubChem BioAssay (EPA / NIEHS).
